# RECQ1 inh – RECQ1 (human) helicase inhibition; Potency, µM (titrated, usually from 57.3 µM), inactives show at the highest dose activity, negative = inhibition, usual class: inhibitors; RECQ1 DNA unwinding, red fluorescence kinetic read; actives 0.54% (n = 240,000); P46063;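 also: plate controls were vehicle for no effect and no enzyme for full effect; nearly all actives have a fitted effect of over 30% in size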
#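 50 nM RECQ1T1 preincubated 15 min with compound in Tris pH 8.0 buffer with MgCl2, DTT, Tween-20 and 2.5 ug/ml poly(dI-dC); started with 200 nM TAMRA/BHQ-2 forked duplex and 2 mM ATP. Unwinding read as fluorescence (525/598 nm), two reads 2 h apart.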
# Tb PGK inh – inhibitors of T. brucei phosphoglycerate kinase. P07378. PGK/GAPDH coupled, Kinase-Glo luminescence, 60 min. Potency, µM (series often up to 57.5 µM), for inactives: at the top dose activity change, negative = inhibition, hits mostly inhibitors. actives 0.043% (n = 380,000). AID 602233; also: nearly all actives have a fitted effect of over 60% in size
#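 Luminescent ATP detection (Kinase-Glo Plus) follows a 60-minute room-temperature incubation, with wells lacking PGK as controls. Buffer: 100 mM TEA (pH 7.6), 5 mM MgCl2, 0.01% Tween-20. Coupling enzyme GAPDH (100 nM final) supplies unstable 1,3-BPG in-well.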
# BLM helicase inh – blocks DNA unwinding by human BLM helicase. recombinant BLM DNA unwinding, fluorescence dequenching. actives 0.2% (n = 350,000). AID 2528. P54132. Potency, µM (titrated, usually from 56.1 µM), inactives show at the top dose activity change, negative = inhibition, most hits filed as inhibitors;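 also: plate controls were vehicle for no effect and no enzyme for full effect; nearly all actives have a fitted effect of over 35% in size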
# FEN1 inhibitor – blocks human flap endonuclease 1. P39748. Potency, µM (titrated, usually from 114 µM), without a hit: top-dose activity change, negative = inhibition, usual class: inhibitors. actives 0.35% (n = 390,000). AID 588795. Recombinant FEN1 flap cleavage, fluorescence, 15 min; also: nearly all actives have a fitted effect of over 65% in size
#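 FEN1 at 10 nM, compound pretreatment for 15 min (room temperature), 50 nM final substrate to initiate; endpoint reads at 0 and 15 min; DMSO-only plates used as vehicle background.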
# APEX1 inh – inhibitors of human APE1 endonuclease. AID 2517. Potency, µM (top dose mostly 65.8 µM), for inactives: at the highest dose activity change, negative = inhibition, actives largely listed as inhibitors. recombinant APE1, TAMRA/BHQ-2 abasic DNA cleavage fluorescence. actives 0.35% (n = 350,000);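 also: plate controls were vehicle for no effect and reference inhibitor for full effect; nearly all actives have a fitted effect of over 55% in size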
#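 Measures dequenching upon AP-site incision of a 5'-TAMRA/3'-BHQ-2 THF-containing duplex, 50 nM; human APE1 0.75 nM after 15 min room-temperature exposure to compound; kinetic three-point read at one-minute spacing.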
# Active calls of the source: *; i = inactive; ? = inconclusive; / = no result shown; [ ] = dose if it differs, or a comment. Rows were chosen to be rich in hits. Some 0.74% of all compounds tested hit in one or more screens of this group. Calls follow the shape of the dose curve; as a rule, active = well fitted curve in the direction sought with a large enough effect; inconclusive = small, poorly fitted or top-dose-only effect, or another doubt; inactive = no such curve, though single readings can be large; an effect the other way counts as inactive or inconclusive. Unless noted, % is scaled to controls: 0 for no effect and ±100 for the full control effect; potency is read from the fitted curve at half-maximal effect.
SMILES,RECQ1 inh,Tb PGK inh,BLM helicase inh,FEN1 inhibitor,APEX1 inh
O=C(O)/C=C/c1ccc([N+](=O)[O-])o1,i,16µM*,-6%,-19%,?
COC(=O)C(Cc1c[nH]c2ccccc12)NC(=O)c1cc(-c2ccc(OC)c(OC)c2)oc1C (stereo not given),-7%,2%,-3%,79µM*,-11%
c1ccc(N=Nc2ccc(C3=NCCO3)cc2)cc1,/,-16%,/,/,/
C=CCN1C(=O)/C(=C\C=C2\N(C)c3ccccc3C2(C)C)SC1=S,1.4µM*,-6%,?,?,3%
COc1cc2cc(C(=O)Nc3ccccc3)c(N)nc2cc1OC,-1%,-5%,-5%,?,-5%
COc1ccc(Nc2nc(N)c3cc(OC)c(OC)cc3n2)cc1,/,0%,16µM*,?,/
COc1cccc(S(=O)(=O)NCc2ccc(C(=O)Nc3ccc(C)cc3)cc2)c1,6%,1%,-2%,-4%,-5%
Cc1c(C(=O)N2CCN(c3ncccn3)CC2)oc2ccc(F)cc12,/,-9%,/,-12%,-2%
COc1cc2nc(N3CCN(C)CC3)nc(NC3CC3)c2cc1OC,/,/,/,-20%,/
O=C(C(=O)N1CCN(c2ccccc2Cl)CC1)c1c[nH]c2ccccc12,/,2%,-7%,-27%,26%
CC[n+]1c(/C=C/N(C)c2ccccc2)n(-c2ccccc2)c2ccc(-c3nc4ccccc4s3)cc21,-2%,9%,12%,40µM*,?
O=C(Cn1cc[n+](CC(=O)c2ccccc2)c1)c1ccccc1,22µM*,-4%,0%,-22%,-1%
COc1ccc([N+](=O)[O-])cc1NC(=O)Nc1ccc(OC)c(OC)c1,i,11%,32µM*,-15%,3%
COc1cccc(OCC(O)CN2CCC(CN3C(=O)c4cccc5cccc(c45)C3=O)CC2)c1 (stereo not given),20%,-8%,101%,28µM*,?
Cc1cccc(/N=C/c2c(O)cc(C)oc2=O)n1,28µM*,i,-3%,12%,-4%
Cc1ccc(C(=O)OCc2nnc(-c3ccccc3)o2)s1,/,-9%,/,-3%,-4%
CCOc1ccc(NC(=O)c2cccc(-n3cccc3)c2)cc1S(=O)(=O)N1CCOCC1,/,/,/,/,1.3µM*
CCCCC(CC)CN=C(N)NC(N)=NCCCCCCN=C(N)NC(N)=NCC(CC)CCCC (stereo not given),14%,i,?,50µM*,-14%
COc1ccc(NC(=O)CN2C(=O)C(C)Oc3ccccc32)cc1OC (stereo not given),/,-1%,-8%,-1%,23%
CCOc1cc(C=O)cc(N=Nc2cccc([N+](=O)[O-])c2)c1O,/,-12%,-7%,-14%,4%
CC(C)N(C(=O)N1CCN(c2ccnc3cc(Cl)ccc23)CC1)C(C)C,/,9%,-3%,3%,-12%
COc1ccc(C(=O)O/N=C(\C)c2ccccc2)cc1,-3%,22µM*,-6%,-8%,-1%
O=[N+]([O-])c1cc2c(cc1/C=N/n1c(-c3ccccc3)n[nH]c1=S)OCO2,-13%,-8%,18µM*,-5%,-2%
CCc1nn(CC(=O)NCc2ccco2)c(=O)c2cc3cc(F)ccc3n12,/,-8%,-3%,0%,/
Cc1csc(NC(=O)CSc2nncn2C)n1,-2%,i,-1%,28%,0%
SMILES,RECQ1 inh,Tb PGK inh,BLM helicase inh,FEN1 inhibitor,APEX1 inh
Cc1ccc(Nc2nc(/N=C/N(C)C)n[nH]2)cc1C,-9%,-1%,-2%,5%,3%
O=C(Nc1ccc2oc(-c3ccccc3F)nc2c1)c1ccccc1Cl,/,-5%,-7%,-16%,/
Cn1c(=O)c(C(=O)COC(=O)c2cc(-c3ccco3)nc3ccccc23)c(N)n(CC2CC2)c1=O,32µM*,/,?,/,?
C#CCOCCOCCOCCNc1nc(N2CCN(C(=O)CCCCCCCCCCNC(=O)[C@H](CCCCN)n3cc(CCO)nn3)CC2)nc(N2CCN(C(=O)CCCCCCCCCCNC(=O)[C@H](CCCN=C(N)N)n3cc(C[C@@H](C)CC)nn3)CC2)n1,/,14%,/,22µM*,?
CN(C)CC1CC/C(=C\c2ccc(O)cc2)C1=O (stereo not given),/,i,/,56µM*,/
O=C(COc1ccccc1)N1CCN=C1c1ccccc1,-13%,-7%,-3%,6%,-4%
NC(=O)C(=O)N/N=C/c1c2ccccc2cc2ccccc12,/,2%,2%,25µM*,-2%
Cc1cccc(C(=O)O/N=C(\N)c2cccc([N+](=O)[O-])c2)c1,14%,-15%,-2%,-9%,-1%

# Assay outcomes as filed in PubChem BioAssay.
